Bioassay records from PubChem.
MITF TRPM1 inh: reduces MITF-dependent TRPM1 promoter luciferase signal; inhibition, % at 12.5 µM; actives 0.83% (n = 330,000); SK-MEL-5 TRPM1 promoter luciferase, 24 h;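 active = mean inhibition across replicates of 60% or more, whatever share of single replicates reaches that level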
LMP1 NFkB inh: Epstein-Barr LMP1 NF-kappaB reporter inhibition; actives 0.69% (n = 350,000); LMP1-induced NF-kappaB luciferase reporter cells, luminescence; inhibition, % at 12.5 µM; in the data active = inhibition above about 41%
KKLEB cytotox: CF airway cell cytotoxicity counter-screen | KKLEB CF airway cells viability, ATPlite luminescence, overnight; hits give low values; cells stimulated with P. aeruginosa culture filtrate | activity change (cytotoxicity), % at 5 µM | actives 0.36% (n = 360,000) | AID 602141;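 active = corrected activity change at or below -50% at 5 µM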
Peg3 prom inh: Peg3 promoter activity inhibition; HeLa PEG-Prom luciferase reporter, luminescence, overnight; actives 1.7% (n = 360,000); inhibition, % at 20 µM;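 active = inhibition of at least 50% at 20 µM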
CF NFkB block: cystic fibrosis NF-kB activation inhibition; KKLEB NF-kB-GFP reporter, PAF-induced, GFP fluorescence overnight; inhibition, % at 5 µM; actives 0.86% (n = 360,000);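 active = at least 50% inhibition at 5 µM, scaled per plate between neutral and stimulator controls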;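 also: PAF is a Pseudomonas aeruginosa culture filtrate used as stimulus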
Shn3 3UTR inh: reduces Shn3 3'UTR luciferase signal in osteoblasts. AID 588674. actives 0.52% (n = 360,000). Clone20 osteoblast Shn3 3'UTR firefly luciferase, 24 h. inhibition, % at 12.5 µM;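 active = mean inhibition of at least 75% with every replicate also reaching 75%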
Hits are given with their value; – = inactive; ? = inconclusive; · = not tested or not shown. Hits are enriched below; roughly 2.9% of the tested compounds scored in any of these assays.

SMILES	MITF TRPM1 inh	LMP1 NFkB inh	KKLEB cytotox	Peg3 prom inh	CF NFkB block	Shn3 3UTR inh
COc1cccc(C(=O)Nc2cccc(-c3nc4ncccc4o3)c2C)c1	–	–	–	–	–	–
CCSc1nnc(NC(=O)CSc2nnc(-c3c[nH]c4ccccc34)n2CC)s1	–	85.2	–	–	–	–
COc1ccccc1NS(=O)(=O)c1cccc(C(=O)N/N=C/c2ccc([N+](=O)[O-])o2)c1	86	–	–	–	–	–
Cc1ccc(CN2CCN(CC(=O)N=Nc3c(O)[nH]c4ccccc34)CC2)cc1	–	–	–	–	–	–
NC(c1csc(NC(=O)Nc2ccccc2Cl)n1)C1CCCCC1 (stereo not drawn)	·	·	–	95	–	–
CC(C)(C)c1ccc(C(=O)N2CCC2(C)C(=O)Nc2ccc3nc[nH]c3c2)cc1 (stereo not drawn)	·	·	–	–	–	–
O=C(CCc1ccccc1)OCCN1CCOCC1	–	–	–	–	–	–
CCOc1ccc(/C=N/Nc2cc(N3CCOCC3)ncn2)c(O)c1	·	56	–	–	–	93
Cc1[nH]c(=O)c(C#N)cc1-c1csc(-c2ccccc2)n1	–	–	–	59.8	–	–
COc1ccccc1Cn1c(C)c(C(=O)NCCC#N)sc1=O	·	·	–	–	–	–
COc1ccc(CCNC(=O)CCN2C(=O)c3cccc4cccc(c34)C2=O)cc1OC	–	–	–	–	–	–
O=C(c1cc(-c2ccccc2Cl)nc2ccc(Br)cc12)N1CCN(c2ccccn2)CC1	–	–	–	92.2	–	–
Clc1ccc(-c2nnc(NC3=NCCCCC3)o2)cc1	–	46	–	–	–	–
COc1cccc(N2CCN(C(=S)Nc3ccccc3)CC2)c1	–	–	–	110	–	–
c1ccc2c(c1)CCN(c1nc3cc4c(cc3s1)OCCO4)C2	–	–	-51.8	–	–	–
COc1cccc(C#CC2=CC(=O)CC(C)(C)C2)c1	·	–	–	–	–	–
Cc1ccc(-c2nc(-c3ccccn3)no2)cc1[N+](=O)[O-]	–	–	–	–	–	–
Cc1ccccc1S(=O)(=O)NC(=O)C1(C)CCN1C(=O)CC(c1ccccc1)c1ccccc1 (stereo not drawn)	·	·	–	–	–	–
O=C(Nc1cccc(-c2cccc(Cl)c2)c1)C1CCN(Cc2ccc(CO)o2)CC1	–	–	–	54	–	–
O=C(O)CCCCCN1C(=O)/C(=C\c2cn(-c3ccccc3)nc2-c2cccs2)SC1=S	–	–	–	–	59	–
CCN(CC)CCCNC(=O)c1[nH]c2ccccc2c1Sc1ccc(Cl)cc1	–	–	–	65.4	–	–
CC(C)(C)c1ccc(CC(=O)N2CCC2(C)C(=O)NS(=O)(=O)c2ccc(F)cc2F)cc1 (stereo not drawn)	·	·	–	–	–	–
Cc1cc(C)n(-c2ccc(C(=O)Nc3ccc(C)c(S(=O)(=O)N4CCOCC4)c3)cc2)n1	69	–	–	–	–	–
COc1cc2c(cc1OC)C(c1ccc(-c3ccccc3Cl)o1)=NCC2	–	50.7	–	–	–	–
CC(NNC(=S)N1CCCCCC1)c1ccc2ccccc2n1 (stereo not drawn)	·	·	–	–	–	–
SMILES	MITF TRPM1 inh	LMP1 NFkB inh	KKLEB cytotox	Peg3 prom inh	CF NFkB block	Shn3 3UTR inh
COc1ccc(NC(=O)/C(Cl)=C(/Cl)S(=O)(=O)Cc2ccccc2)cn1	94	90	-53	100	84	97
COc1cc(NC(=O)c2cc3c(Cl)nc4ccccc4c3s2)cc(OC)c1OC	–	–	–	–	–	94.2
COc1ncnc2c1ncn2CCCNCc1ccccc1	·	–	–	–	–	–
CN(C)CCNc1ncnc2c1ncn2[C@H]1CN(Cc2cccs2)C[C@@H](CO)O1	·	·	–	–	–	–
CCCn1c(C)cc(C(=O)COC(=O)c2ccc[nH]c2=O)c1C	–	48	–	–	–	–
CCN(CC)S(=O)(=O)c1cccc(-n2c(O)c(C=Nc3ccccc3C(=O)O)c3ccccc3c2=O)c1	–	57.6	–	–	91.3	–
Cc1nc(C)c(-c2csc(Nc3ccc(Cl)cn3)n2)s1	·	–	–	–	–	–
Cc1cccc(CSc2cccc3cccnc23)c1	–	–	–	–	–	96
COc1ccc(-c2ccc(C#N)c(SCC(=O)Nc3sc4c(c3C#N)CCC4)n2)cc1OC	–	–	–	74.7	–	–
COc1ccc(S(=O)(=O)N2CCN(CC(=O)Nc3ccc(C)c(F)c3)CC2)cc1	–	50	–	–	–	–
CC(C)CCN(C(=O)Cc1ccc(Cl)c(Cl)c1)c1c(N)n(Cc2ccccc2)c(=O)[nH]c1=O	81	–	–	–	–	–
C(C#CCCCCCCCCC[n+]1ccccc1)#CCCCCCCCCC[n+]1ccccc1	101	–	–	105	53	?
CCC(C)[C@@H](NC(=O)OC(C)(C)C)c1nnc(S(=O)(=O)Cc2cccc(C)c2)o1 (stereo partly drawn)	71	–	–	108	82	98
COc1ccc(S(=O)(=O)N2CCN(CC(=O)Nc3cccc(F)c3)CC2)cc1	–	–	–	–	–	–
CC(C)=CC(O)C/C(C)=C/COc1ccc2ccc(=O)oc2c1 (stereo not drawn)	–	–	–	94	–	–
O=C(Nc1ccccc1)c1cc(C2CCCN(C(=O)c3cccs3)C2)on1 (stereo not drawn)	·	·	–	–	–	–
CC(C)(C)C1CCc2c(sc(NC(=O)CSc3ncn[nH]3)c2C#N)C1 (stereo not drawn)	–	–	–	–	–	–
CC(C)C[C@H]1CNC(=S)N1C[C@H]1CCCN1C[C@H](Cc1ccc(O)cc1)N1C[C@H](Cc2ccccc2)N(CCc2ccccc2)C1=S	·	·	–	–	–	–
COc1ccc(NC(=O)C2CCCN(S(=O)(=O)c3cccc4nonc34)C2)c(OC)c1 (stereo not drawn)	–	63	–	–	–	–
CN(C)CCCN(C(=O)c1cc(Cl)sc1Cl)c1nc2cc3c(cc2s1)OCO3	–	–	–	–	–	–
C=CCn1c(C)cc(C(=O)CN2C(=O)NC3(CCCc4ccccc43)C2=O)c1C (stereo not drawn)	–	–	–	–	–	–
O=S(=O)(NC(=S)c1ccccc1)c1ccccc1	–	–	–	–	–	–
COc1ccc(-c2cc(=O)c3cc(F)ccc3[nH]2)cc1	–	–	–	–	–	–
COc1cccc(C(=O)C(C#N)=C(SC)SC)c1	82	–	-58	102	66	–
CSc1ccc(CN2C(=O)C(F)(F)Oc3c(C(C)=O)cccc32)cc1	·	·	–	–	–	–
COc1ccc(CN2CCC(C(=O)Nc3ccc(Oc4cccnc4)cc3)CC2)c(C)c1C	–	–	–	–	–	86.3
O=C1c2cccnc2-c2ncccc21	–	–	–	–	–	–
